From PubChem BioAssay AID1456 (Vanderbilt High Throughput Screening Facility, 2008)
Screen size: about 190,000 compounds; about 4,100 (2.2%) were called active. The sample holds actives, similar compounds and a random draw of the others, so the mix is not that of the screen. Unmarked numbers belong to inactive results.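 Rule for the calls: active = thallium flux slope and its plate-corrected score both differing from the plate sample mean at a set confidence after two filtering rounds, in either direction; inactive = the rest.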

These molecules were tested against Solute carrier family 12 member 5 (Homo sapiens) (UniProt Q9H2X9) (assay: KCC2 cotransporter modulators, thallium flux, primary screen, cell-based, HEK293 KCC2, FluoZin-2 fluorescence, MLSMR (AID 1456;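 note: slope of fluorescence scaled to starting intensity during 10 to 20 s after thallium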)). Details: KCC2 cells, thallium flux FluoZin-2 fluorescence; at 10 µM.
Sequence of Solute carrier family 12 member 5 (Homo sapiens) (Q9H2X9 whole entry, looked up): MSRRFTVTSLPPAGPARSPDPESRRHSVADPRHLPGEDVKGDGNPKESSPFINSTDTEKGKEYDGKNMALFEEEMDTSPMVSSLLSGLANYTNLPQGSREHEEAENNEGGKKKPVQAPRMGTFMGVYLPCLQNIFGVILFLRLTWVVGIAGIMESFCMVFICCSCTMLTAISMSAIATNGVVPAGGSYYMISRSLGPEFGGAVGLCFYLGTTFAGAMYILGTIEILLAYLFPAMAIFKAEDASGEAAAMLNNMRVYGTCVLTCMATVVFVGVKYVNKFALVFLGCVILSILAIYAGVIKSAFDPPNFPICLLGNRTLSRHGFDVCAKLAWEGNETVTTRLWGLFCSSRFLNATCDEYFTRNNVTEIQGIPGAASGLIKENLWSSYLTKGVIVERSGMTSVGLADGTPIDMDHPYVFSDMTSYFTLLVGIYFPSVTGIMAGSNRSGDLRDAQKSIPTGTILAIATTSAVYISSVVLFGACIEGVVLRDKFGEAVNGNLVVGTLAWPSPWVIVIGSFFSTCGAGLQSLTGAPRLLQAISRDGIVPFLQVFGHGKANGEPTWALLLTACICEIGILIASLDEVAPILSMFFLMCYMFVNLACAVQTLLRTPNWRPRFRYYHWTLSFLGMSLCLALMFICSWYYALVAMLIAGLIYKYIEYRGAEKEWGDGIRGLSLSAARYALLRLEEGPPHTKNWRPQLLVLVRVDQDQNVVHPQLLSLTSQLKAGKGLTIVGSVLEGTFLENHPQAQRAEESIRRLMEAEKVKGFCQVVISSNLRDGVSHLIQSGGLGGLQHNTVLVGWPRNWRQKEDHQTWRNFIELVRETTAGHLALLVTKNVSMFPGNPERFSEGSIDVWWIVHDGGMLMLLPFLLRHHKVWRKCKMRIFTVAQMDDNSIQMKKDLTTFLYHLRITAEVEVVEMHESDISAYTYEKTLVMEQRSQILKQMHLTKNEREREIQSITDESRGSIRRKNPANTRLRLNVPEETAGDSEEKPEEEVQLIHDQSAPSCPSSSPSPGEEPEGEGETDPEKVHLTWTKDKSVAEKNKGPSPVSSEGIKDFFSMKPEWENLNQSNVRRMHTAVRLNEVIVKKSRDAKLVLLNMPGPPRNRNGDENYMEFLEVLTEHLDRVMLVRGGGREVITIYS

SMILES	B-score of Tl+ flux slope (higher = more flux/activation; lower = inhibition)
CCO[C@H]1OC(C(=O)N2CCN(Cc3ccccc3)CC2)=C[C@@H](c2cn(C(C)=O)c3ccccc23)[C@@H]1CCCO	-0.421
NNC(=O)c1cccc(COCC(F)(F)C(F)F)c1	-0.618
O=C(Nc1cccc(Cl)c1)Nc1nnc(-c2ccccc2)o1	3.17
COc1ccc(C2/C=C\CN(CC(C)C)CC(=O)N2Cc2ccc(F)cc2)cc1 (stereo not given)	-1.57
CCn1c(Cc2cccs2)nnc1SCC(=O)c1ccc(C)cc1	-1.23
c1ccc2c(c1)OCCOCCOCCO2	-0.0153
CCCCN1CCNC1=S	-0.472
N#Cc1ccc(C(=O)Nc2cccc3cccnc23)c(F)c1	0.429
Cc1occc1C(=O)NNC(=S)NCC(C)C	-0.168
O=C(O)CSCc1nc2ccccc2s1	0.175
COC(=O)CNc1nc(Cl)nc(N2CCC(C)CC2)n1	0.436
Cc1csc(NC(=O)CSc2ccc(-c3ccc(F)cc3)nn2)n1	-4.45
CCC1(C)Cc2c(sc3[nH]c(=S)n(Cc4ccccc4)c(=O)c23)CO1 (stereo not given)	35.8 (active)
CCc1nnc(NC(=O)CSc2nc3c(c(=O)n2-c2ccccc2OC)SCC3)s1	-2.34
C/C(=N/NC(=O)c1ccc(Br)o1)c1ccc(C)o1	2.02
O=[N+]([O-])c1cccc2ncccc12	-1.11
CCOc1c(Nc2cccc(Cl)c2)c(=O)c1=O	-0.192
Clc1ccc2nc(-c3ccccc3)nc(C(Cl)Cl)c2c1	0.642
CCCCC(CC)CNC(=O)CCCCn1c(=O)[nH]c2ccsc2c1=O (stereo not given)	-0.707
N#CCSc1nc2c(c(=O)n1Cc1ccccc1)C1(CCCC1)Cc1ccccc1-2	1.45
Cc1oc(C(N)=O)cc1COc1ccc(C(N)=O)cc1	2.17 (active)
CC(=O)NNC(=O)c1csc(Cc2c(Cl)sc3ccc(Cl)cc23)n1	13.6 (active)
O=C(O)C(F)(F)C(NCc1ccccc1)c1ccccc1 (stereo not given)	-0.106
CCn1c(O)c(N=NC(=O)c2cccc(S(=O)(=O)N3CCCCC3)c2)c2ccccc21	-0.0952
CN(Cc1cccc2ncccc12)C(=O)CC1C(=O)NCCN1Cc1ccc(F)cc1 (stereo not given)	-0.00882

SMILES	B-score of Tl+ flux slope (higher = more flux/activation; lower = inhibition)
CCn1c(=S)[nH]c2sc3c(c2c1=O)CCCCC3	75.1 (active)
COc1cccc(Nc2nnc(SCC(=O)N3CC(=O)Nc4ccccc43)s2)c1	-0.459
C(=N/Nc1cc(N2CCOCC2)nc(N2CCOCC2)n1)/c1ccccc1	-0.154
O=C(/C=C/Nc1ccc(S(=O)(=O)Nc2cnc3ccccc3n2)cc1)c1cccnc1	-0.253
Cc1cccc(C(=O)NC(=S)N2CCN(c3ccc([N+](=O)[O-])cc3)CC2)c1	1.26
CNC(=O)c1cc2c(ccc3ccccc32)oc1=N	-0.785
CN(c1ccccn1)c1ncnc2[nH]ncc12	0.0938
O=C(N/N=C1\CCSC1)c1cc(Cl)ccc1O	0.11
CN(C)S(=O)(=O)c1ccc(C(=O)NCC(C)(C)N2CCOCC2)cc1	-0.162
O=C(/C=C/c1cccc([N+](=O)[O-])c1)NCCSCc1ccco1	0.313
NC(=S)Nc1c(Cl)cccc1Cl	0.0214
O=C(NCC(c1cccs1)N1CCOCC1)c1cc(-c2ccccn2)nc2ccccc12 (stereo not given)	-0.17
COc1ccc(C2/C=C\CN(S(=O)(=O)c3cccs3)CC(=O)N2Cc2ccc(F)cc2)cc1 (stereo not given)	-3.16 (active)
CCC(C)(C)NC(=O)C(c1ccc(O)cc1)N(C(=O)Cn1nnc2ccccc21)c1ccc(NC(C)=O)cc1 (stereo not given)	1.51
Cc1cc(C)c(C)c(S(=O)(=O)N[C@@H](C)C(=O)OC(C)C(=O)NC(N)=O)c1C (stereo not given in full)	-0.78
N#Cc1c(NCCO)ccc([N+](=O)[O-])c1NCCO	-0.904
NNC(=O)c1oc2nc(-c3ccccc3)cc(-c3ccco3)c2c1N	0.0896
O=C(Nc1ccc2oc(-c3ccccc3F)nc2c1)c1ccco1	-4.45 (active)
O=C(COC(=O)c1cc([N+](=O)[O-])ccc1NCc1ccccc1)NC1CCCCC1	-3.78 (active)
O=C(NN1C(=O)C2CCCCC2C1=O)c1ccco1 (stereo not given)	-1.74
CCC(CC)NC(=O)CSc1nnc(-c2c[nH]c3ccccc23)o1	-3.08 (active)
CC(=O)N1N=C(c2ccncc2)OC1(Cc1ccccc1)Cc1ccccc1	-0.683
COc1ccc(Cl)cc1C(=O)NNC(=S)NC1CCCC1	0.52
Cc1ccc(NC(=S)N/N=C2/CCCc3c(C)cc(C)cc32)cc1	0.076
CC(=O)NC(=S)NNC(=O)c1ccc(Br)cc1	5.47 (active)
